The values that follow come from PubChem BioAssay (NCI).

SMILES strings stand for the structures. This is part of a sample that, as a whole, favours compounds with a hit. Of some 83,000 tested, about 20% had one in any assay.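 Activity criterion: percent growth below 10, measured after cells in 96-well plates were exposed to a single compound concentration for 48 hours.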 A number with no mark means an inactive call. Active and inactive are the calls of the source.

Among the test systems are DU-145 prostate; K-562 leukemia; MALME-3M melanoma; MDA-MB-231 breast; RXF 393 renal; SF-268 CNS; SF-295 CNS; SF-539 CNS; UACC-257 melanoma; M14 melanoma; HCT-15 colon; HT29 colon; SNB-75 CNS; SNB-19 CNS; U251 CNS; PC-3 prostate; SK-MEL-5 melanoma; UACC-62 melanoma; LOX IMVI melanoma; SK-MEL-28 melanoma.
Assay in all cases: NCI-60 one-dose screen, 48 h (100 = growth as untreated, 0 = no growth, -100 = all killed)
Holding throughout (details): 10 µM unless noted

With `C=C1CC[C@@H]2[C@@](C)(CCC[C@]2(C)C(=O)O)[C@@H]1CC[C@H](CO)CCO`, the growth with DU-145 prostate was 112%; in the test with K-562 leukemia it was 106%; with MALME-3M melanoma, 93.8%; with MDA-MB-231 breast it was 105%; with RXF 393 renal, 118%; in the test on SF-268 CNS it was 99.8%. Moreover, the growth in the test with SF-295 CNS was 103%; with SF-539 CNS, 105%; in the test on UACC-257 melanoma, 109%; with M14 melanoma it was 102%; with HCT-15 colon, 108%; in the test with HT29 colon, 104%. In addition, the growth in the test with SNB-75 CNS was 94.8%; with SNB-19 CNS it was 101%; in the test with U251 CNS, 102%; with PC-3 prostate, 99.7%; with SK-MEL-5 melanoma it was 112%; in the test with UACC-62 melanoma, 99.2%. Further, the values for the growth in the test on LOX IMVI melanoma and in the test on SK-MEL-28 melanoma were 99.1% and 105%, respectively.

With `c1ccc2cc(-c3n(Cc4ccc5ccccc5n4)c4ccccc4[n+]3Cc3ccc4ccccc4n3)ccc2c1`, the growth is 13.3% in the test on DU-145 prostate; -6.05% (active) in the test with K-562 leukemia; -32.9% (active) in the test with MALME-3M melanoma; -21% (active) in the test on MDA-MB-231 breast; -18.8% (active) with RXF 393 renal; -3.09% (active) with SF-268 CNS. The growth in the test with SF-295 CNS was -13.7% (active); with SF-539 CNS, 0.28% (active); in the test on UACC-257 melanoma, -14.2% (active); in the test on M14 melanoma, -8.82% (active); with HCT-15 colon, 18.8%; in the test with HT29 colon it was -31.7% (active). Besides, the growth in the test on SNB-75 CNS was -32.8% (active); in the test with SNB-19 CNS, 6.22% (active); in the test with U251 CNS, -7.46% (active); in the test with PC-3 prostate, 0.461% (active); with SK-MEL-5 melanoma it was -96% (active); with UACC-62 melanoma, -60.6% (active). The growth in the test on LOX IMVI melanoma was -85.8% (active); with SK-MEL-28 melanoma, -24.2% (active).

Regarding `COc1cc(C2C3=C(COC3=O)N(CCO)c3cc4c(cc32)OCO4)cc(OC)c1O` (stereo not given), the growth is 11.3% in the test on DU-145 prostate; 27.9% in the test on K-562 leukemia; 35.3% in the test with MALME-3M melanoma; 54% in the test on MDA-MB-231 breast; 13.1% in the test with RXF 393 renal; 51.1% in the test with SF-268 CNS. For the same molecule, the growth in the test on SF-295 CNS was 8.07% (active); in the test on SF-539 CNS it was 12.7%; in the test on UACC-257 melanoma, 14.5%; with M14 melanoma, 9.86% (active); in the test with HCT-15 colon, 44.8%; in the test on HT29 colon, 8.44% (active). The growth is -11.3% (active) with SNB-75 CNS; 41.5% in the test on SNB-19 CNS; 21.4% in the test with U251 CNS; 29.5% with PC-3 prostate; 29.3% with SK-MEL-5 melanoma; 26.2% in the test on UACC-62 melanoma. Moreover, the growth was 40.1% in the test with LOX IMVI melanoma and 59.5% in the test on SK-MEL-28 melanoma.

In the case of `O=c1[nH]c(=O)n(Cc2ccc(F)cc2)cc1F`, the growth is 110% [50 µM] in the test with DU-145 prostate; 86.7% [50 µM] with K-562 leukemia; 101% [50 µM] in the test on MALME-3M melanoma; 101% [50 µM] in the test on MDA-MB-231 breast; 111% [50 µM] in the test on RXF 393 renal; 99.1% [50 µM] with SF-268 CNS. Also, the growth was 101% [50 µM] in the test with SF-295 CNS; 100% [50 µM] in the test on SF-539 CNS; 83.9% [50 µM] in the test on UACC-257 melanoma; 109% [50 µM] in the test with M14 melanoma; 99.5% [50 µM] in the test with HCT-15 colon; 114% [50 µM] in the test on HT29 colon. Further, the growth in the test with SNB-75 CNS was 104% [50 µM]; with SNB-19 CNS, 100% [50 µM]; with U251 CNS it was 98.7% [50 µM]; with PC-3 prostate it was 107% [50 µM]; with SK-MEL-5 melanoma it was 104% [50 µM]; in the test on UACC-62 melanoma, 101% [50 µM]. The growth was 96.4% [50 µM] in the test with LOX IMVI melanoma and 109% [50 µM] in the test with SK-MEL-28 melanoma.

`CCOC(=O)c1cnn(CC(O)c2ccc(F)cc2)c1NC(=O)Nc1ccccc1F` (stereo not given): the growth in the test with DU-145 prostate is 102%; with K-562 leukemia, 97.5%; with MALME-3M melanoma, 93.3%; with MDA-MB-231 breast, 91.2%; in the test with RXF 393 renal, 108%; in the test with SF-268 CNS, 99%. The growth is 91.6% with SF-295 CNS; 95.1% in the test on SF-539 CNS; 107% in the test with UACC-257 melanoma; 93% in the test with M14 melanoma; 103% in the test with HCT-15 colon; 117% in the test on HT29 colon. The growth in the test on SNB-75 CNS was 82.2%; with SNB-19 CNS, 98.3%; in the test with U251 CNS it was 97.8%; in the test on PC-3 prostate it was 81.5%; in the test with SK-MEL-5 melanoma, 75.9%; with UACC-62 melanoma it was 73.8%. Besides, the growth with LOX IMVI melanoma and with SK-MEL-28 melanoma was 101% throughout.

On to `COC(=O)c1c2c(c(C)[n+]([O-])c1C)C(=O)C(NCc1ccc(O)cc1)=CC2=O`, for which the growth with DU-145 prostate is -69.2% (active); in the test on K-562 leukemia, 6.74% (active); in the test with MALME-3M melanoma it was -98.5% (active); in the test with MDA-MB-231 breast, -10.3% (active); in the test with RXF 393 renal, -4.53% (active); in the test with SF-268 CNS, -9.31% (active). Further, the growth in the test on SF-295 CNS is -9.04% (active); in the test with SF-539 CNS it was -59.7% (active); with UACC-257 melanoma, -62.4% (active); with M14 melanoma, -76.5% (active); in the test on HCT-15 colon, -43.4% (active); with HT29 colon it was 3.68% (active). For the same molecule, the growth in the test on SNB-75 CNS is -29.5% (active); with SNB-19 CNS it was -28.5% (active); with U251 CNS, -0.0674% (active); in the test with PC-3 prostate, 7.51% (active); in the test on SK-MEL-5 melanoma, -99.7% (active); in the test on UACC-62 melanoma, -73.8% (active). Also, the results for the growth in the test with LOX IMVI melanoma and in the test with SK-MEL-28 melanoma were -89.6% (active) and -3.61% (active), respectively.

Take `c1ccc(-c2n(Cc3ccc4ccccc4c3)c3ccccc3[n+]2Cc2ccc3ccccc3c2)cc1`: the growth in the test with DU-145 prostate was 4.24% (active); in the test on K-562 leukemia, -35.8% (active); in the test on MALME-3M melanoma, -57.5% (active); with MDA-MB-231 breast it was -49.4% (active); with RXF 393 renal it was -39.4% (active); in the test with SF-268 CNS it was -61.9% (active). Besides, the growth is -47.1% (active) in the test on SF-295 CNS; -16.2% (active) in the test with SF-539 CNS; -21.4% (active) in the test with UACC-257 melanoma; -75.8% (active) with M14 melanoma; -31.9% (active) in the test with HCT-15 colon; -68.1% (active) in the test on HT29 colon. Also, the growth is -43.9% (active) in the test on SNB-75 CNS; -16.4% (active) with SNB-19 CNS; -73.3% (active) in the test with U251 CNS; -30.5% (active) in the test with PC-3 prostate; -98.1% (active) in the test on SK-MEL-5 melanoma; -82.9% (active) in the test with UACC-62 melanoma. In addition, the growth is -97.3% (active) with LOX IMVI melanoma and -43.7% (active) in the test on SK-MEL-28 melanoma.

On to `CCCN1CCN(c2ccc3nc(-c4ccc5nc(-c6ccc(C(F)(F)F)cc6)[nH]c5c4)[nH]c3c2)CC1`, for which the growth was -95.3% (active) in the test on DU-145 prostate; -51.4% (active) in the test on K-562 leukemia; -64.7% (active) in the test on MALME-3M melanoma; -86.9% (active) with MDA-MB-231 breast; -70.4% (active) in the test on RXF 393 renal; -70.2% (active) in the test on SF-268 CNS. The growth was -58.4% (active) in the test on SF-295 CNS; -94.6% (active) with SF-539 CNS; 96.5% with UACC-257 melanoma; -59% (active) in the test on M14 melanoma; -55.1% (active) with HCT-15 colon; -44% (active) in the test with HT29 colon. Moreover, the growth in the test on SNB-75 CNS is 32.5%; in the test on SNB-19 CNS, -93.8% (active); in the test on U251 CNS it was -82.2% (active); in the test with PC-3 prostate, -68% (active); in the test on SK-MEL-5 melanoma, 37.2%; in the test on UACC-62 melanoma, 72.9%. Moreover, the figures for the growth in the test with LOX IMVI melanoma and in the test with SK-MEL-28 melanoma were -92.9% (active) and -94.6% (active), respectively.
